PostGolgi ctrl: growth of the yeast control strain, post-Golgi counter-screen; efflux-deficient yeast background strain, growth absorbance A615, 16 h; hit rate 5% among 98,000; inhibition, % at 10 µM; AID 738
CYP2C9 inhib: human CYP2C9 inhibition; P11712; CYP2C9 Supersomes, luciferin-H conversion, luminescence; inhibition, % at 5 µM; hit rate 20% among 96,000; AID 777;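 active = blocking of liver enzyme CYP2C9 beyond about 50% at 5 µM, limit read from the data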
Target sequence (P11712 whole entry, looked up): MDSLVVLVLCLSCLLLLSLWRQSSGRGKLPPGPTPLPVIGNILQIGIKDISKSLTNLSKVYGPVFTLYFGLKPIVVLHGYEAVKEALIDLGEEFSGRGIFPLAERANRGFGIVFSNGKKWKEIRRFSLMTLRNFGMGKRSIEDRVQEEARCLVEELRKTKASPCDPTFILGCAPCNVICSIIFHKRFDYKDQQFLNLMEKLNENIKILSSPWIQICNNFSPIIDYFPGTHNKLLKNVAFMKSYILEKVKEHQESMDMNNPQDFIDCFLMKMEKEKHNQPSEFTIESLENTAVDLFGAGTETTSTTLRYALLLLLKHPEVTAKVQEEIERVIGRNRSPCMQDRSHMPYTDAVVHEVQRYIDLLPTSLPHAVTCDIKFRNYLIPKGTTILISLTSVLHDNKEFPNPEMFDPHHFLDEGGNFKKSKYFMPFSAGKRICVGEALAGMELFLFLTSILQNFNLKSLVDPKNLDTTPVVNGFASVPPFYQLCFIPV
CYP2C19 act: cytochrome P450 2C19 (human) activation; activation factor at 5 µM; 96,000 tested, under 10 active; recombinant CYP2C19, luciferin-H EGE luminescence; hits give high values; 0 = fully inhibited enzyme, 1 = untreated enzyme; P33261;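 active = activation factor of at least 2 at 5 µM in the primary screen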;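 note: 0 = wells with 2.5 mM tranylcypromine and 1 = vehicle-only wells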
CYP2C9 activ: activators of human CYP2C9 | P11712 | recombinant CYP2C9, luciferin-H conversion, luminescence; hits give high values; factor 1 = untreated enzyme, 0 = blocked | activation factor at 5 µM | hit rate 1.4% among 96,000 | AID 1024;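 active = activation factor of 2 or more for CYP2C9 at a 5 µM dose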;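 note: 0 = sulfaphenazole-blocked wells and 1 = vehicle-only wells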
CYP2C19 inh: inhibitors of human CYP2C19; CYP2C19 Supersomes, luciferin-H EGE luminescence, 30 min; inhibition, % at 5 µM; hit rate 21% among 96,000;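 active = CYP2C19 inhibition above a set limit at 5 µM in the primary screen, cut at about 50% in these data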;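 note: plate controls were negative control wells for no effect and 2.5 mM tranylcypromine positive control for full effect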
PostGolgi yeast: growth inhibition of a yeast mutant, post-Golgi transport screen; post-Golgi transport phenotypic cell assay; inhibition, % at 10 µM; hit rate 0.9% among 98,000;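 note: yeast cells grown in 1536-well plates; yeast grown about 18 h at 30C before absorbance read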
* marks the source's active call; other numbers are inactive results; · = no result given. This is a sample that favours compounds with a hit; in the whole collection about 32% have one here. Cut-off read from the data, not from the text of the source, unless noted: active = inhibition above about 30%; inactive = the rest.

SMILES	PostGolgi ctrl	CYP2C9 inhib	CYP2C19 act	CYP2C9 activ	CYP2C19 inh	PostGolgi yeast
CCOC(=O)C1CCN(S(=O)(=O)Cc2ccccc2)C1=O (stereo not given)	8.0	6.3	0.2	0.9	77.0*	-1.3
CCOC(=O)CCC(=O)N1CCNC(=O)C1	-10.4	28.5	0.8	0.7	16.5	17.2
Cc1ccc(C)c(NC(=O)Cn2nnc(C(=O)NCc3cccs3)c2N)c1	8.8	-26.3	1.2	1.3	-15.1	-53.7
O=c1oc(-c2cccs2)nc2sc3c(c12)CCC3	11.8	19.5	0.7	0.8	34.0	-0.3
Cc1occc1-c1nnc(SCC(=O)N2CC(=O)Nc3ccccc32)n1CC(C)C	-2.0	-4.5	1	1	2.7	6.8
c1ccc(-n2nnnc2-n2nnc3ccccc32)cc1	9.0	35.7	0.1	0.6	93.9*	2.4
CCOC(=O)C(NC(=O)Nc1ccccc1)(OCC)C(F)(F)F (stereo not given)	14.4	19.9	0.5	0.8	50.3*	-2.2
O=C(CSc1nccn1-c1ccc(Cl)cc1)NCc1ccc2c(c1)OCO2	16.4	98.3*	0	0	99.6*	-11.2
CCOC(=O)N1CCN(C(=O)c2cc(OC)cc(OC)c2)CC1	1.9	9.1	0.8	0.9	25.0	13.2
COc1cccc(CC(NC(C)=O)C(=O)NC2CCN(S(=O)(=O)c3cccc4ccccc34)CC2)c1 (stereo not given)	-4.2	-61.9	0.7	1.6	29.6	-11.4
Fc1cccc(Cn2ccc(-c3ccc4c(c3)OCO4)n2)c1	12.7	85.7*	0.1	0.1	94.8*	4.5
COc1ccccc1NS(=O)(=O)c1cccc(NC(=O)c2nc3nc(C)cc(C)n3n2)c1	2.1	2.5	0.9	1	8.3	-1.3
Cc1ccc(OC(=O)Cn2c(C(F)(F)F)nc3ccccc32)cc1	2.8	16.1	0.9	0.8	11.7	5.6
CCc1ccc(-c2cn(-c3nc(C)cc(C)n3)c(=N)o2)cc1	10.5	23.4	0.4	0.8	58.9*	9.9
C=CCn1c(SCc2csc(C)n2)nc2sc3c(c2c1=O)CCCCC3	13.7	88.3*	0.5	0.1	45.4	-7.0
Cc1cc(C)n(-c2nc(NCCC(C)C)c3c4c(sc3n2)COC(C)(C)C4)n1	32.6*	30.5	0.9	0.7	9.2	-5.1
Cc1cc(NC(=O)C2CC(=O)OC2c2ccccc2)no1 (stereo not given)	-2.4	12.2	0.5	0.9	52.5*	-1.7
COc1ccc(C2=Nn3c(nnc3-c3ccco3)SC2)cc1OC	26.7	56.9*	0.6	0.4	37.0	-4.3
CCC(=O)NC(=S)N1CCN(c2ccc([N+](=O)[O-])cc2Cl)CC1	-3.1	-4.5	0.3	1	67.5*	6.2
CCOC(=O)C1=C(C)NC(SCC(=O)OC)=C(C#N)C1c1ccc(C(=O)OC)cc1 (stereo not given)	14.2	95.9*	0	0	96.6*	15.6
O=C(COC(=O)C1=COCCO1)NCCCc1ccccc1	-0.2	16.6	0.6	0.8	40.1	11.7
CN=C(Nc1ccc2c(c1)OCO2)SC1CC(=O)N(c2ccccc2)C1=O (stereo not given)	2.4	·	·	·	·	-7.3
Cc1onc(-c2ccccc2)c1C(=O)NCCc1ccc(Cl)cc1	9.2	25.5	0.8	0.7	18.4	18.0
Nc1nc(N)nc(-c2ccccc2O)n1	3.7	4.9	1	1	-0.2	-1.7
CCn1nc(C(=O)OCc2c(C)noc2C)c2ccccc2c1=O	16.0	76.1*	1.4	0.2	-35.3	-3.3
CCC1(C)Cc2ccccc2C(Nc2c(C)n(C)n(-c3ccccc3)c2=O)=N1 (stereo not given)	4.4	7.3	1.1	0.9	-7.8	-11.6
C/C(N)=C(/C#N)C(=O)COC(=O)CCSc1ccccc1Cl	4.0	-0.2	0.4	1	64.4*	3.9
CCOC(=O)c1sc(NC(=O)/C=C/c2cnn(CC)c2C)c(C(=O)OCC)c1C	26.2	31.2	0.9	0.7	9.3	-6.3
CCn1c(SCC(=O)c2ccc(OC)cc2)nnc1C(C)NC(=O)c1ccc(OC)cc1 (stereo not given)	2.6	16.8	0.7	0.8	28.0	-0.3
CCOC(=O)N1CCN(C(=O)Cn2cc3c(n2)CCCC3)CC1	-8.8	1.6	0.9	1	10.3	-2.1
